A selection: hits, their analogues and other compounds. The true share with any hit is near 7.8%.
Hedgehog inh – Sonic Hedgehog pathway inhibition; Shh-LIGHT2 Gli-luciferase reporter, 30 h; inhibition, % (concentration not given with the values); actives 2.1% (n = 22,000); AID 2313;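 active means mean inhibition across valid replicates above about 65%, limit read from the data; inconclusive means mean under the limit, yet half or more replicates past it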;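 further: pathway switched on by Shh-conditioned medium diluted 1 in 25 in low serum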
NOMO-1 viab – STK33 inhibitor candidate reducing NOMO-1 cell viability | NOMO-1 AML viability, CellTiter-Glo luminescence, 72 h | inhibition, % (concentration not given with the values) | AID 2330 | actives 7.5% (n = 37,000); in the data active means inhibition above about 80%; inconclusive means no clear call, values can overlap the other calls
MITF inh – inhibitors of MITF; TRPM1 promoter luciferase, luminescence, 24 h; AID 2240; inhibition, % (concentration not given with the values); actives 0.28% (n = 37,000); in the data active means inhibition above about 85%; inconclusive means no clear call, values can overlap the other calls; inactive means below about 68%;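 further: human melanocyte line stably carrying TRPM1 promoter luciferase reporter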
Active calls of the source: *; ? = inconclusive; / = not tested or not shown.

SMILES	Hedgehog inh	NOMO-1 viab	MITF inh
N#CC(C(=O)c1cccc(C(F)(F)F)c1)=C1SCCCCS1	-17	57	-38
CCc1nc(SCC(=O)Nc2cccc(C(F)(F)F)c2)c(C#N)cc1C	/	-6	-4
Oc1ccc2oc3c(c2c1/C=N/N1CCCCC1)CCCC3	-44	11	19
Cn1c(SCCC(=O)O)nnc1-c1ccncc1	/	6	-5
O=C(COc1ccc(Cl)cc1Cl)Nc1ncccn1	/	9	-58
C[C@@H]1CCCCO[C@H](CN(C)Cc2ccc(C(F)(F)F)cc2)[C@@H](C)CN([C@H](C)CO)C(=O)c2cc(NC(=O)NC3CCCCC3)ccc2O1	40	94*	13
CCOc1cc([N+](=O)[O-])ccc1NC(=O)CC1Sc2ccccc2NC1=O (configuration not stated)	/	110*	35
C[C@H]1CN([C@@H](C)CO)C(=O)c2cc(NS(=O)(=O)c3ccc(F)cc3)ccc2O[C@H]1CN(C)Cc1ccc(C(=O)Nc2ccccc2N)cc1	/	?	-10
COc1ccc(/C=C2\CC/C(=C\c3ccc(C)cc3)C2=O)cc1	/	11	-7
CCOc1ccc(NC(=O)CSc2nnc(N)s2)cc1	/	0	-8
Oc1cc2c(c(Cl)c1O)CCNC[C@@H]2c1ccccc1	9	111*	35
O=C(CSc1nc2ccccc2c(=O)[nH]1)c1ccc(-c2ccccc2)cc1	-30	48	-12
Cc1ccc(S(=O)(=O)Nc2ccc3c(c2)CC(=O)N([C@@H](C)CO)C[C@@H](C)[C@@H](CN(C)Cc2ccc(Cl)c(Cl)c2)O3)cc1	-8	83*	23
COc1cccc(NC(=O)CNC(=O)c2cccs2)c1	/	-16	-61
COC(=O)c1ccccc1NC(=O)CN(c1ccc(F)c(Cl)c1)S(C)(=O)=O	/	-2	-3
C[C@@H]1CN([C@@H](C)CO)C(=O)c2cc(NC(=O)CCCCCC(=O)Nc3ccccc3N)ccc2O[C@@H]1CN(C)Cc1ccc(-c2ccccc2)cc1	/	46	-11
CC(C)NC(=O)Nc1ccc2c(c1)C(=O)N([C@@H](C)CO)C[C@H](C)[C@@H](CN(C)C(=O)Nc1ccc(C(F)(F)F)cc1)O2	-35	19	7
C=C[C@H]1[C@H](O[C@@H]2O[C@H](CO)[C@@H](O)[C@H](O)[C@H]2O)OC=C2C(=O)N3Cc4c([nH]c5ccccc5c4=O)[C@@H]3C[C@H]21	-12	20	14
COc1ccc(NC(=O)Nc2cccc3c2O[C@@H](CN(C)Cc2ccc4c(c2)OCO4)[C@@H](C)CN([C@H](C)CO)C3=O)cc1	-21	89*	0
COc1ccc(S(=O)(=O)N(C)C[C@H]2Oc3ccc(NS(=O)(=O)c4cccs4)cc3C(=O)N([C@H](C)CO)C[C@H]2C)cc1	/	-2	-4
C[C@H]1CN([C@@H](C)CO)C(=O)Cc2cc(NC(=O)Nc3ccc(F)cc3)ccc2O[C@H]1CN(C)Cc1ccc(C(F)(F)F)cc1	-23	126*	-14
C[C@H](CO)N1C[C@H](C)[C@H](CN(C)S(=O)(=O)c2ccc(F)cc2)Oc2c(NC(=O)C3CC3)cccc2C1=O	103*	-3	7
CC(=O)OC1C(C)OC(OC2C(CO)OC(OC(=O)[C@]34CCC(C)(C)CC3C3=CCC5[C@@]6(C)CC[C@H](OC7OC(CO)C(OC8OC(CO)C(OC9OCC(O)C(O)C9O)C(O)C8O)C(O)C7O)[C@@](C)(CO)C6CC[C@@]5(C)[C@]3(C)CC4)C(OC3OC(C)C(O)C(O)C3O)C2O)C(O)C1O (some centres not stated)	4	/	/
CCOc1ccc(S(=O)(=O)NCc2ccccc2)cc1-c1nc2c(C(C)(C)C)nn(C)c2c(=O)[nH]1	79*	127*	76
O=C(CSc1ncnc2sc3c(c12)CCCCC3)NCc1ccco1	/	131*	20
SMILES	Hedgehog inh	NOMO-1 viab	MITF inh
C[C@H]1CN([C@@H](C)CO)C(=O)c2cccc(NC(=O)c3ccc(-c4nccs4)cc3)c2O[C@@H]1CN(C)Cc1ccc(C(=O)Nc2ccccc2N)cc1	/	124*	40
C[C@@H]1CN([C@@H](C)CO)C(=O)c2cccc(N(C)C)c2O[C@H]1CN(C)S(=O)(=O)c1ccc(Cl)cc1	-10	37	4
O=S1(=O)CCC(N=Cc2ccc(-c3cccc(C(F)(F)F)c3)o2)C1 (configuration not stated)	-28	17	-23
COc1ccc(CCNc2ncnc3sc4c(c23)CCCC4)cc1	/	?	55
COc1ccc2c(c1)OCC(Cc1ccc(OC)c(OC(C)=O)c1)C2=O (configuration not stated)	3	108*	4
C[C@@H]1CN([C@@H](C)CO)C(=O)c2cccc(NC(=O)Nc3cccc4ccccc34)c2O[C@H]1CN(C)C(=O)Nc1ccc2c(c1)OCO2	6	66	31
c1ccc(CN2CCOCCN(Cc3ccccc3)CCOCC2)cc1	/	87*	-1
Cc1noc(C)c1S(=O)(=O)Nc1ccc2c(c1)C(=O)N([C@@H](C)CO)C[C@H](C)[C@@H](CN(C)Cc1ccc(Oc3ccccc3)cc1)O2	16	26	-2
CCOC(=O)c1c(NC(=O)CSc2ncn[nH]2)sc2c1CCCC2	/	22	22
C[C@@H]1CN([C@H](C)CO)C(=O)Cc2cc(NC(=O)Nc3cccc4ccccc34)ccc2O[C@@H]1CN(C)C(=O)Nc1ccccc1	-8	10	-17
C[C@H](CO)N1C[C@H](C)[C@H](CN(C)S(=O)(=O)c2ccc(F)cc2)Oc2c(NC(=O)Nc3cccc4ccccc34)cccc2C1=O	75*	72	41
C[C@@H]1CN([C@H](C)CO)C(=O)c2cccc(NS(=O)(=O)c3cccs3)c2O[C@H]1CN(C)Cc1ccc(-c2ccccc2)cc1	-3	4	-9
COc1ccc(NC(=O)CNC(=O)c2ccco2)cc1	/	34	-58
C[C@H]1CN([C@@H](C)CO)C(=O)Cc2cc(NC(=O)Nc3ccccc3)ccc2O[C@@H]1CN(C)Cc1ccc(Cl)c(Cl)c1	20	31	6
C[C@@H]1CN([C@H](C)CO)C(=O)Cc2cc(NS(=O)(=O)c3ccc(F)cc3)ccc2O[C@@H]1CN(C)Cc1ccc(C(=O)Nc2ccccc2N)cc1	/	91*	18
C[C@@H]1CCCCO[C@@H](CN(C)C(=O)c2ccccc2)[C@@H](C)CN([C@H](C)CO)C(=O)c2cc(NC(=O)C3CCCCC3)ccc2O1	/	30	8
C[C@@H]1CN([C@H](C)CO)C(=O)Cc2cc(NS(=O)(=O)c3ccc(Cl)cc3)ccc2O[C@@H]1CN(C)Cc1ccc(-c2ccccc2)cc1	20	122*	46
Cc1ccc(S(=O)(=O)Nc2ccc3c(c2)C(=O)N([C@@H](C)CO)C[C@@H](C)[C@H](CN(C)Cc2ccc(Oc4ccccc4)cc2)O3)cc1	30	57	13
C[C@H](CO)N1C[C@H](C)[C@H](CN(C)Cc2ccc(Cl)c(Cl)c2)Oc2ccc(NC(=O)NC3CCCCC3)cc2CC1=O	15	100*	6
CN1CCN(c2nc3cc(C(F)(F)F)ccc3n3cccc23)CC1	40	39	-7
C[C@@H]1CN([C@H](C)CO)C(=O)Cc2cc(NC(=O)Nc3ccc4c(c3)OCO4)ccc2O[C@H]1CN(C)Cc1ccc(Cl)c(Cl)c1	/	57	15
O=C(CSCc1c(Cl)cccc1Cl)Nc1cccnc1	/	18	-36
CC1(C)CC(C)(c2ccccc2)c2cc(SC#N)ccc2N1 (configuration not stated)	108*	114*	46
COc1ccccc1NC(=O)C(Cc1ccccc1)N1C(=O)C2C3c4ccccc4C(c4ccccc43)C2C1=O (configuration not stated)	/	92*	-2
CC(C)c1ccc(NC(=O)CNS(=O)(=O)c2ccccc2)cc1	/	20	-28
O=C(CCNc1ccc(Oc2ccccc2)cc1)c1ccco1	/	131*	38
O=C(NCCO)c1cccc(Nc2nc(-c3ccccc3)c3cc(Cl)ccc3n2)c1	/	37	28
CC(=O)c1c(C)oc2ccc(N(C(=O)c3ccncc3)S(=O)(=O)c3ccc(F)cc3)cc12	/	31	25
CC(Oc1ccc(Cl)cc1Cl)C(=O)Nc1cccc(NC(=O)c2ccc(Cl)cc2Cl)c1 (configuration not stated)	/	17	-11

Source: PubChem (Broad Institute)
